Compound activity deposited in PubChem by National Center for Advancing Translational Sciences (NCATS).
Nrf2 ARE act – qHTS of Nrf2 Activators. AREc32 ARE-luciferase reporter (MCF7-derived line), luminescence, 24 h. Potency, µM (series often up to 46.1 µM), for inactives: at the highest dose activation, usual class: activators. AID 624171, 2012. 410,000 compounds, 0.31% hits; note: % of control where 0% means no effect; nearly all actives have a fitted effect of over 65% in size
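For detection, Steady-Glo was added and plates sat 30 min at RT; before that, AREc32_Fluc cells grown overnight in OPTI-MEM/5% FBS had been treated with 23 nL compound for 24 hr at 37 deg C.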
TrxR1 substrate – qHTS Assay for Substrates of Mammalian Selenoprotein Thioredoxin Reductase 1 (TrxR1): qHTS | Thioredoxin reductase 1, cytoplasmic (Rattus norvegicus), O89049 | purified TrxR1 substrate turnover, NADPH consumption readout | Potency, µM (highest dose often 114 µM), for inactives: top-dose activity change, negative = substrate turnover | 390,000 compounds, 0.01% hits | AID 588456, 2011; note: % is set by controls: 0 for no effect and ±100 for the full control effect; nearly all actives have a fitted effect of over 50% in size
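Rat TrxR1, dispensed at 90 nM, was prereduced with 400 uM NADPH (final) for 5 min at ~22 deg C, then incubated with compound 15 min before 400 uM selenite. A first-read NADPH fluorescence drop versus no-compound background flagged substrates.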
TrxR1 inh – qHTS Assay for Inhibitors of Mammalian Selenoprotein Thioredoxin Reductase 1 (TrxR1): qHTS. Thioredoxin reductase 1, cytoplasmic (Rattus norvegicus), O89049. 390,000 compounds, 1% hits. Potency, µM (highest dose often 114 µM), for the others: at the top dose activity change, negative = inhibition, most hits filed as inhibitors. recombinant rTrxR1, NADPH fluorescence consumption, selenite substrate; note: % is set by controls: 0 for no effect and ±100 for the full control effect; nearly all actives have a fitted effect of over 65% in size
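Rat TrxR1 (90 nM in the dispensed reagent) was pre-reduced with 400 uM NADPH for 5 min at room temperature, then incubated with compound for 15 min. After 400 uM selenite was added, NADPH fluorescence (Ex 340/Em 450 nm) was followed for 8 min.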
A549 tox – Nrf2 qHTS screen for inhibitors: counterscreen for cytotoxicity; AID 504648, 2011; 390,000 compounds, 0.16% hits; Potency, µM (top dose mostly 46 µM), inactives show at the top dose activity change, negative = cytotoxicity, actives largely listed as inhibitors; A549 ARE-Fluc cells, CellTiter-Fluor viability, 18-24 h; note: % is set by controls: 0 for no effect and ±100 for the full control effect
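A549 ARE-Fluc cells in 5% FBS OPTI-MEM, 5000 cells/well, rested 2 h then exposed to compounds in concentration-response for 18-24 h at 37 °C. Viability by CellTiter-Fluor fluorescence (Ex 405/Em 525) after 30 min; luciferase luminescence (BugLite, 15 min, RT) read afterwards.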
GALK inh – qHTS Assay for Inhibitors of Human Galactokinase (GALK); Purified GALK, Kinase-Glo residual ATP luminescence; Potency, µM (titrated, usually from 57.5 µM), without a hit: top-dose activity change, negative = inhibition, usual class: inhibitors; 270,000 compounds, 0.007% hits; AID 1868, 2009; note: % is set by controls: 0 for no effect and ±100 for the full control effect
Target sequence (P51570 whole entry, looked up): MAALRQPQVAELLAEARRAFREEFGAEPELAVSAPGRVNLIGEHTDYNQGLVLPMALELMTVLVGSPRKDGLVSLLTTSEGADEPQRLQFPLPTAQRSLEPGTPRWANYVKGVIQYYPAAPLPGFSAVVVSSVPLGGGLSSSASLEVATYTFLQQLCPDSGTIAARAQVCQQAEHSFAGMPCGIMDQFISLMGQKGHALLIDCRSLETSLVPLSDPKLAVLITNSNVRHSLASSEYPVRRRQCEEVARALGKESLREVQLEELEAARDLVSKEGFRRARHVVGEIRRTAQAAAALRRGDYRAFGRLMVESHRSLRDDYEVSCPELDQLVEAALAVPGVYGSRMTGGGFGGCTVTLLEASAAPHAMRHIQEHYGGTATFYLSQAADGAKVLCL
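GALK at 5 nM final was combined with compound, 35 uM ATP and 100 uM galactose in HEPES pH8.0 with MgCl2 and DTT. The reaction ran one hour at room temperature before luminescent ATP detection.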
Nrf2 inh – Nrf2 qHTS screen for inhibitors; AID 504444, 2011; A549 ARE-Fluc reporter, luciferase luminescence, 18-24 h; 360,000 compounds, 2.1% hits; Potency, µM (doses to about 46 µM), for the others: at the highest dose activity change, negative = inhibition, hits mostly inhibitors; note: % is set by controls: 0 for no effect and ±100 for the full control effect; nearly all actives have a fitted effect of over 60% in size
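A549 ARE_Fluc cells, 5000/well, 5% FBS OPTI-MEM; compounds in dose-response, 18-24 h at 37 °C/5% CO2; CellTiter-Fluor viability read (Ex 405/Em 525), then BugLite luciferase luminescence = Nrf2 activity.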
Active calls of the source: *; ? = inconclusive; nt = no result shown; ! = not confirmed by another sample; [ ] = remark or other dose. Shown are actives, neighbours in structure and some others; about 3% of the full set was active somewhere. Calls come from the whole dose curve; as a rule, active = well fitted curve in the direction sought with a large enough effect; inconclusive = small, poorly fitted or top-dose-only effect, or another doubt; inactive = no such curve, though single readings can be large; an effect the other way counts as inactive or inconclusive. Potency is the fitted concentration of half-maximal effect.

SMILES	Nrf2 ARE act	TrxR1 substrate	TrxR1 inh	A549 tox	GALK inh	Nrf2 inh
CC(C)N=C(N)N=C(N)Nc1ccc(Cl)cc1	7%	-1%	17%	-4%	nt	1%
Cc1cccc(N2CCN(c3nc4ccccc4c4nc(-c5ccccc5)nn34)CC2)c1C	-1%	-3%	4%	1%	nt	1%
COc1ccc(CN(C(=O)CSc2nnc(-c3ccccc3F)o2)c2ccc(F)cc2)cc1	-1%	-5%[57.1 µM]	26%	-6%	2%	21µM*
Cc1c(C(=O)Nc2ccc(F)cc2)oc2ccc(S(=O)(=O)N3CC(C)CC(C)C3)cc12 (centres undefined)	0%	32%	-5%	-15%	-1%	7.3µM*
CCn1nc(C)cc1C(=O)Sc1cccc(Br)c1	2%	7%	7.9µM*	0%	0%	-25%
O=C(CN1C(=O)c2ccccc2S1(=O)=O)c1ccccc1Cl	nt	nt	nt	nt	4%	nt
Cc1ccccc1Cn1c(CN2CCCC(C)C2)nc2c1c(=O)n(C)c(=O)n2C (centres undefined)	0%	5%	15%	-2%	nt	4%
CC(/C=C/c1ccco1)=N\NC(=O)CNc1cccc(C)c1	14%	0%	17%	8%	1%	6%
Cc1ccc(S(=O)(=O)N(C)c2ccc(C(=O)Nc3ccc(C)cn3)cc2)cc1	2%	-1%[57.1 µM]	11%[57.1 µM]	-23%	nt	12µM*
COc1cc(SC)ccc1C(=O)N1CCC(Cc2ccccc2)CC1	nt	-3%[57.1 µM]	2%[57.1 µM]	nt	nt	nt
O=[N+]([O-])c1ccc(S(=O)(=O)Nc2nnc(C(F)(F)F)s2)cc1	0%	-13%	6.3µM*	-1%	-3%	-1%
Cc1[nH]n(-c2ccccc2)c(=O)c1C(=O)c1ccccc1	0%	3%[11.4 µM]	10%[11.4 µM]	?	4%	?
N#CCSc1nnc(-c2sc3ccccc3c2Cl)o1	?	-2%	-2%	-1%	-1%	-18%
O=C(CN1C(=O)NC2(CCCCC2)C1=O)Oc1ccc2ccc(=O)oc2c1	-1%	379%	50µM*	2%	nt	5%
COc1ccc(-c2ccc(C(C)=O)cc2)cc1C1C2C=CCCC2(C)C(=O)N1Cc1ccccc1 (centres undefined)	nt	-12%	-29%	?	nt	16µM*
C=CCNc1oc(-c2ccc(-c3ccccc3)cc2)nc1C#N	0%	-4%	14µM*	0%	nt	-16%
O=C(O)C1Nc2c(C(=O)N3CCOCC3)cccc2C2C=CCC12 (centres undefined)	0%	-7%	1.6µM*	?	2%	-10%
Cn1nc(C(F)(F)F)c(C(=O)Nc2ccc(F)cc2F)c1Sc1cccc(C(F)(F)F)c1	0%	-2%	27%	15%	-4%	-12%
C=CCN1C(c2ccc(Br)cc2)=CS/C1=C(\C#N)c1nnc(N2CCOCC2)n1-c1ccccc1	3%	-7%	-7%	?	nt	26µM*
COc1ccc2nc(N(CCN(C)C)C(=O)/C=C/c3cccs3)sc2c1	10µM*	0%	3%	-4%	8%	-25%
Cc1nn(Cc2c(F)c(F)c(F)c(F)c2F)c(C)c1NC(=O)c1ccc(COc2ccc(Cl)cc2Cl)o1	0%	-3%	18%	-9%	nt	16µM*
CC(=O)N1CCSc2ccc(S(=O)(=O)NCCc3ccc(C)cc3)cc21	3%	3%	10%	-4%	2%	?
Cc1ccc(NC(=O)CN(C)S(=O)(=O)c2cccc3nsnc23)cc1	-1%	4%[57.1 µM]	-1%[57.1 µM]	2%	-2%	nt
CCCc1cc(=O)[nH]c(SCC(=O)Nc2sc(C(N)=O)c(C)c2C(=O)OCCOC)n1	-1%	-3%	-6%	-3%	nt	5.2µM*
CC[n+]1c(/C=C/c2ccc(OC(C)=O)c(OC)c2)ccc2ccccc21	4%	-10%	-33%	21µM*	4%	?
SMILES	Nrf2 ARE act	TrxR1 substrate	TrxR1 inh	A549 tox	GALK inh	Nrf2 inh
CCCCn1c(NC(=O)c2ccccc2Cl)c(C#N)c2nc3ccccc3nc21	3%	?	?	?	-19%	13µM*
Cc1cc(/C=C2\Sc3ccccc3N2C)cc(C)[n+]1CC1CCCO1 (centres undefined)	12%	-6%[57.1 µM]	6%[57.1 µM]	4.1µM*	-1%	1.2µM*
Cc1sc2ccccc2[n+]1C	nt	5%	68%	nt	nt	nt
CCc1ccc(C2=NN(CCC(=O)NCCc3ccc(OC)c(OC)c3)C(=O)CC2)cc1	6%	2%[57.1 µM]	12%[57.1 µM]	-1%	nt	nt
Cc1ccccc1N/N=C/c1sc(=O)n(Cc2cccc(C(=O)O)c2)c1Cl	11%	1%	50µM*	-14%	2%	-19%
CCCn1c(=O)c2[nH]c(-c3ccc(S(=O)(=O)O)cc3)nc2n(CCC)c1=O	0%	629%[57.1 µM]	22µM*!	10%	nt	-3%
COC(=O)CCC/C=C1/SCC(NC(=O)c2ccccc2)C1=O (centres undefined)	4%	4%	25µM*	2%	1%	-4%
COc1ccc(N2CCN(C(CNC(=O)CC(C)C)c3ccc4c(c3)OCO4)CC2)cc1 (centres undefined)	0%	8%[57.1 µM]	34%[57.1 µM]	8%	nt	nt
CC1CN(S(=O)(=O)c2ccc(C(=O)Nc3nncs3)cc2)CC(C)O1 (centres undefined)	-1%	-7%	5%	0%	nt	-11%
CCN(c1ccccc1)C(CNS(=O)(=O)c1ccccc1)c1ccccc1 (centres undefined)	0%	-6%	1%	-24%	nt	23µM*
CCCCn1cnc2c(Sc3c([N+](=O)[O-])ncn3C)nc(N)nc21	6%	-6%	2.8µM*	-19%	nt	-19%
Cc1[nH]n(-c2ccccc2)c(=O)c1C(=O)c1ccc(Cl)cc1	0%	-9%	-4%	-24%	5%	16µM*
Cc1cccc(-c2nc(CSCC(=O)N3CCN(c4cccc(C)c4C)CC3)c(C)o2)c1	2%	0%[57.1 µM]	1%[57.1 µM]	-27%	nt	nt
O=C(Nc1cccnc1)c1ccc(CN2CCc3ccccc3C2)cc1	2%	-5%	-6%	5%	-1%	13µM*
